# PubChem BioAssay AID504339 (National Center for Advancing Translational Sciences (NCATS), 2011)
# About 17,000 (4.4%) of roughly 390,000 compounds were called active. Roughly 8% stayed inconclusive and do not appear here. Only a selection was taken, and actives are over-represented in it overall. Unmarked numbers belong to inactive results. Calls come from the whole dose curve; as a rule, active = well fitted inhibition curve with a large enough effect; inconclusive = small, poorly fitted or top-dose-only effect; inactive = no such curve, though single readings can be large or run the other way.
# Biological target: Lysine-specific demethylase 4A (Homo sapiens) (UniProt O75164)
# Assay: qHTS Assay for Inhibitors of JMJD2A-Tudor Domain; note: nearly all actives have a fitted effect of over 50% in size
# Conditions: AlphaScreen JMJD2A-Tudor / H3K4me3 peptide binding; series mostly up to 114 µM; activity change, negative = inhibition: at the top concentration
# % is set by controls: 0 for no effect and ±100 for the full control effect; potency is the fitted concentration of half-maximal effect.
# Sequence of Lysine-specific demethylase 4A (Homo sapiens) (O75164 whole entry, looked up, the tested form may be a part): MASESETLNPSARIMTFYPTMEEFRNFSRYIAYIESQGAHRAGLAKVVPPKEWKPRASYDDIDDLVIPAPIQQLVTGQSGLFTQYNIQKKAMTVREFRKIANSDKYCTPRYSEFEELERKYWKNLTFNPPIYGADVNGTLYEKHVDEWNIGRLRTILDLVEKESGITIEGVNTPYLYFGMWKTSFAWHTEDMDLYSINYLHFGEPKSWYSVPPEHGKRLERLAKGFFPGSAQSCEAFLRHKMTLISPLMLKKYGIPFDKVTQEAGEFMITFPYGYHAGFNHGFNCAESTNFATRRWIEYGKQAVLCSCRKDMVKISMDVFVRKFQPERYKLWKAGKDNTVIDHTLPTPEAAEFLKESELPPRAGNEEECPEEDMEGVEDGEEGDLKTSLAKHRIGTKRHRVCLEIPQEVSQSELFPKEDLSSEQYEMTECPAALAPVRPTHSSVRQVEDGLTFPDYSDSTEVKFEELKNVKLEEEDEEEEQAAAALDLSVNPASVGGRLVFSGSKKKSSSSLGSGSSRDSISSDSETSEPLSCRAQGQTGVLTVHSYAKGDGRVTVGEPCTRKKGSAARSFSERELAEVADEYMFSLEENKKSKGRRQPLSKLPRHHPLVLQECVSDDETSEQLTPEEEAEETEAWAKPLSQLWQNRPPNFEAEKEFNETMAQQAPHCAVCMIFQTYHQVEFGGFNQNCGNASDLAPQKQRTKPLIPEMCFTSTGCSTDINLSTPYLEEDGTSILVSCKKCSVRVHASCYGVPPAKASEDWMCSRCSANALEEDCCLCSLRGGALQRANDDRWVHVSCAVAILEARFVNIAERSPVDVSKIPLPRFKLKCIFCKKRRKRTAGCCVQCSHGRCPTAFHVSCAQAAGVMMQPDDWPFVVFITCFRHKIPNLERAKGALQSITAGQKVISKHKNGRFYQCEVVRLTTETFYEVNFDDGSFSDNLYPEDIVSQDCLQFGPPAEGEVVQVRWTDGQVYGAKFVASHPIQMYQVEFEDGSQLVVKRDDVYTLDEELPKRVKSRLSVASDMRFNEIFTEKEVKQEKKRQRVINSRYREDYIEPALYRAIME
Structure (SMILES),"activity change, negative = inhibition",Potency
COc1ccc(NC(=O)NC(C)c2c(-n3cccc3)sc(C)c2C)cc1OC (stereo not given),–,50.1 µM (active)
CC(C)(C)OC(=O)C1=C(CO)CS[C@@H]2[C@H](NC(=O)Cc3ccccc3)C(=O)N12,-6.16%,–
COc1ccc(CNc2nc(-c3ccc(Cl)cc3)nn2C(=O)c2ccccc2)cc1,19.2%,–
Cc1cc(=O)oc2cc(OC(C)C(=O)Nc3ccc(N4CCOCC4)cc3)ccc12 (stereo not given),–,89.1 µM (active)
COc1cccc(OC)c1OCCN1CCN(C(=O)c2ccco2)CC1,-15% [at 57.1 µM],–
CC(=O)N1c2ccc(S(=O)(=O)NCCC(=O)N(C)C3CCCCC3)cc2CC1C (stereo not given),–,14.1 µM (active)
O=C(Nc1ccccc1F)C(c1ccccc1)N1Cc2ccccc2C1=O (stereo not given),-11.9%,–
CN(C)CCOCCOc1ccc(Cl)c2ccccc12,–,3.16 µM (active)
O=C(Nc1cc(Cl)cc(Cl)c1)c1ccc2c(c1)N(Cc1cccc(Cl)c1)C(=O)c1ccccc1S2=O (stereo not given),-1.28%,–
CCc1cnc2c(c1SCC(=O)N1CCC(C)CC1)c(=O)n(C)c(=O)n2C,-9.42%,–
CCOC(=O)C1CCN(c2csc3ccc(C)cc3c2=O)CC1,–,17.8 µM (active)
CC(C)c1ccc(NC(=O)C2CCN(c3nc(-c4ccc(C(C)C)cc4)no3)CC2)cc1,-15.6%,–
Cc1ccc(NC(=O)C2CC2)cc1S(=O)(=O)N1CCOCC1,-17.9%,–
Cc1onc(-c2ccccc2Cl)c1C(=O)NCCn1ccc2ccccc21,1.65%,–
CCc1ccc2oc(-c3ccc(NC(=O)c4cc5ccccc5o4)cc3)nc2c1,3.27%,–
CCO/C=C1\C(=O)N(c2ccc(OCC)cc2)C(=O)c2ccccc21,-24.8%,–
O=C(CSc1nnnn1C1CCCC1)N1CCCCC1,2.05%,–
Cc1ccccc1Nc1nc(N)nc(CN2CCN(c3ccccn3)CC2)n1,–,56.2 µM (active)
CCOC(=O)C1=C(CN2CCc3ccccc32)NC(=O)NC1c1cc(C)ccc1C (stereo not given),-27.7%,–
CN(Cc1ccccc1)C(=O)c1cc2c(=O)n(C)c3ccccc3c2s1,-1.67%,–
Cc1cc(NC(=O)CC(C)C)cc(-c2nc3ncccc3o2)c1O,-10.4%,–
CCc1cc(C(=O)c2ccc(OC)cc2)c(NC(=O)CN2CCN(C)CC2)s1,-35.7%,–
CC(NS(=O)(=O)c1ccc(OCC(=O)N2CCCC2)cc1)c1ccccc1 (stereo not given),-20%,–
CCOC(=O)C(Sc1ncc(C#N)c(N)n1)C(C)C (stereo not given),–,44.7 µM (active)
Cc1ccc(-n2c(C)cc(C(=O)CSc3nnc4ccccn34)c2C)cc1,-20.1%,–

Structure (SMILES),"activity change, negative = inhibition",Potency
CCOc1cc(/C=N/Nc2cc(C)nc3ccc(C)cc23)ccc1O,-3.74%,–
COc1ccc(C(=O)NC(=O)CSc2nnc(-c3ccco3)n2-c2ccccc2)cc1,-4.05%,–
COc1cccc2sc(NNC(=O)c3nc4ccccc4s3)nc12,–,50.1 µM (active)
Cc1cc(C)cc(NC(=O)CSc2nc3nccnc3c(=O)n2CCc2c[nH]c3ccccc23)c1,-13.2%,–
O=C(Nc1nnc(-c2ccccc2)o1)c1cccc(S(=O)(=O)N2CCOCC2)c1,-5.56%,–
Cc1ccc(Cl)cc1NC(=O)CSc1nccn1C,-11.9%,–
CC(C)(C)c1ccc(CN2C(=O)c3ccccc3S2(=O)=O)cc1,39.4%,–
CNC(=S)Nc1ccc([N+](=O)[O-])cc1,-16.7%,–
NS(=O)(=O)c1ccc(NC(=O)CSc2nnc3c(n2)[nH]c2ccccc23)cc1,-6.12%,–
O=S(=O)(c1ccc2nc(N3CCN(c4cccc(Cl)c4)CC3)ccc2c1)N1CCCCC1,9.42%,–
CCc1cccc(NC(=O)CSc2nccn2C)c1,-5.6%,–
COc1ccc(NC(=O)CSc2nncc(=O)n2N)cc1OC,-11%,–
COC(=O)C1=C(C)N(c2ccc(Br)cc2)C(=O)/C1=C\c1ccco1,–,17.8 µM (active)
Cc1cc(C=O)c(C)n1-c1ccc(NC2CCCCC2)c([N+](=O)[O-])c1,–,17.8 µM (active)
N#C/C(=C(\O)CCl)c1nnc2n1CCCCC2,–,35.5 µM (active)
Cc1cccc(-n2c(N)c(C(=O)N3CCN(C)CC3)sc2=S)c1,–,79.4 µM (active)
CC(=O)c1ccc(NC(=O)C2CCN(S(=O)(=O)c3c(C)noc3/C=C/c3ccc(C)cc3)CC2)cc1,-16.6%,–
COc1ccc(CCNC(=O)c2nn(C)c3c2CSc2ccccc2-3)cc1OC,-6.95%,–
COc1cc(C2CC(=O)Oc3cc(OC)c(OC)c(OC)c32)cc(OC)c1OC (stereo not given),-11.6%,–
CCC(=O)N1CCc2cc(S(=O)(=O)NC(CC(C)C)C(=O)NCCc3cccc(C)c3)ccc21 (stereo not given),-1.67%,–
COc1ccc(NC(=O)C(c2ccccc2)N2Cc3ccccc3C2=O)cc1 (stereo not given),-26%,–
CCc1ccccc1N(C)C(=O)C1CCCN(c2ncnc3onc(-c4ccc(F)cc4)c23)C1 (stereo not given),-0.647%,–
Brc1ccc2c(c1)NC(c1cccnc1)=NC(c1ccccc1)=N2,-22.3%,–
Cc1ccc(C(=O)NC2CCN(C#N)CC2)cc1,-11.6%,–
Cc1cc(C(=O)NNC(=S)NC(C)c2ccccc2)cs1 (stereo not given),-11.3%,–
